The source made the active and inactive calls.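 Rule for the calls, unless noted: active = visual image review flags a hit and inhibition of aggregation exceeds 20%; inconclusive = visual hit but inhibition at or below 20%; inactive = no hit on visual image review.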
Assay: inhibitors of mutant huntingtin aggregation, primary screen, imaging, exon1htt(103Q)mCFP cells, high-content imaging (AID 483);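 note: compound exposure lasted 3 days before fixation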;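 for nuclei count: percent of the per-plate median nuclei count of sample wells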
Conditions: exon1htt(103Q)mCFP cell line, aggregate imaging, at 2 µM; inhibition of aggregation: stronger effect = higher value; nuclei count: measured here: cell count, toxicity

SMILES | inhibition of aggregation | nuclei count
CC(C)Cn1c(=O)c(C(=O)Nc2ccccc2S(N)(=O)=O)c(O)c2ccccc21 | -9.5% (inactive) | 99.4%
O=C(CCN1CCc2ccccc2C1)Nc1ccc2c(c1)OCO2 | 14.5% (inactive) | 96.1%
CCN1C(=O)c2ccccc2S(=O)(=O)c2ccc(C(=O)NCc3cccnc3)cc21 | -35.7% (inactive) | 107%
O=C(O)CCc1ccc(-c2cccs2)o1 | -10.2% (inactive) | 103%
CCCCOCCCNC(=O)c1cccs1 | -4.3% (inactive) | 103%
O=C1CC(C2CCCO2)C(=O)N1Cc1ccccc1 (stereo not given) | 19% (inactive) | 101%
Cc1onc(-c2ccccc2)c1C(=O)Nc1ccc(S(=O)(=O)N2CCCCC2)cc1 | -10.9% (inactive) | 97.3%
O=C(CSc1nnc(-c2ccccc2)o1)N1CCN(c2ccccc2)CC1 | -9.2% (inactive) | 88.7%
CC1=C(C(=O)Nc2ccccc2)C(c2ccccn2)n2nc(CCCO)nc2N1 (stereo not given) | 13.8% (inactive) | 93.5%
COc1ccc(C(=O)CSc2nnc(C3CCCCC3)n2N)c(OC)c1 | 24.4% (inactive) | 97.2%
COc1cc(NC(=O)Cc2ccccc2OC)cc(OC)c1 | 9.8% (inactive) | 81.8%
COC(=O)CCC(=O)Nc1cccc(Br)c1 | -24.7% (inactive) | 111%
N#Cc1c(NC(NC(=O)c2ccco2)C(=O)c2ccccc2)sc2c1CCCC2 (stereo not given) | -7.6% (inactive) | 118%
O=C(COc1ccc2ccccc2c1)N1CCCC1 | 4% (inactive) | 77.8%
COc1ccccc1S(=O)(=O)Cc1ccc(C(=O)NCCN2CCCCCC2)o1 | 15.2% (inactive) | 91.6%
O=C1C2CC=CCC2C(=O)N1c1ccc(Cc2ccncc2)cc1 (stereo not given) | -8.1% (inactive) | 107%
COCCNC(=O)C(c1ccc(O)cc1)N(Cc1ccco1)C(=O)CCC(=O)Nc1nccs1 (stereo not given) | 0.1% (inactive) | 102%
Cc1ccc(C)c(NC(=O)c2ccc3c(c2)N(Cc2ccc(F)cc2)C(=O)CS3=O)c1 (stereo not given) | -0.7% (inactive) | 105%
Cc1ccc(NC(=O)CN(C)S(=O)(=O)c2cccc3nsnc23)cc1Cl | 7.2% (inactive) | 105%
CS(=O)(=O)N1CCC(C(=O)NCCC2=CCCCC2)CC1 | 8% (inactive) | 100%

SMILES | inhibition of aggregation | nuclei count
O=C(CSc1ncccn1)NCc1ccccc1 | 12.3% (inactive) | 103%
Cc1cccnc1-n1c(CCN2C(=O)c3ccccc3C2=O)nc2ccccc2c1=O | 12.7% (inactive) | 84.4%
CCCn1c(O)c(CN2CCCC(C)C2)c(C)c(C#N)c1=O (stereo not given) | 2.6% (inactive) | 91.2%
COc1ccc(N2C(=O)CCC(C(=O)N3CCCCC3)C2c2ccc(OC)c(OC)c2)cc1 (stereo not given) | 21.6% (inactive) | 96.5%
COC(=O)CSC1=C(C#N)C(c2ccc(F)cc2)CC(=O)N1 (stereo not given) | -6.5% (inactive) | 91.8%
Cn1nnc2cc(C(=O)N3CCCCCC3)ccc21 | -9% (inactive) | 105%
COC(=O)c1cc(-c2ccccc2)sc1NC(=O)c1cc(C)on1 | -13.8% (inactive) | 104%
CCC(c1nnnn1C(C)(C)C)N1CCN(C2CCCC2)CC1 (stereo not given) | -7.5% (inactive) | 124%
Cn1c(=O)c2ncn(CC(=O)NCCOc3ccc(C(C)(C)C)cc3)c2n(C)c1=O | -9.8% (inactive) | 103%
O=C(COC(=O)c1cc(-c2ccco2)nc2ccccc12)NCc1ccc2c(c1)OCO2 | -7.7% (inactive) | 54%
CCN=C1SC(CC(=O)Nc2ccccc2)C(=O)N1CC (stereo not given) | 26.6% (inactive) | 92%
Cn1c(=O)c2c(nc(CN3CCCCC3)n2CCc2ccccc2)n(C)c1=O | -29.9% (inactive) | 79%
COc1cc(C(O)c2nc3ccccc3n2C)cc(OC)c1OC (stereo not given) | 21.2% (inactive) | 81.3%
c1ccc(CSc2nnc(-c3cccs3)n2Cc2ccco2)cc1 | -3.7% (inactive) | 102%
CCCCC(=O)NCCNc1nc2c(c(=O)n(C)c(=O)n2C)n1Cc1ccccc1 | -14.2% (inactive) | 105%
CCOc1ccccc1C1C(C(=O)Nc2ccc(OC)cc2)=C(C)Nc2nc(CCCO)nn21 (stereo not given) | -30.8% (inactive) | 116%
CCCN(CCC)CCNC(=O)c1cc2c(=O)n(C)c3ccccc3c2n1C | -18.3% (inactive) | 109%
Cc1nc2ccc(NC(=O)NCc3ccco3)cc2s1 | 21.2% (inactive) | 100%
COc1cc(Br)cc(CN2CCN(C/C=C/c3ccccc3)CC2)c1O | -5% (inactive) | 98.5%
COC(=O)C1=C(C)OC(N)=C(C#N)C1c1c(C)nn(-c2ccccc2)c1Cl (stereo not given) | 12.3% (inactive) | 107%

Assay: inhibitors of E-selectin induction by TNFa, primary screen, imaging, HUVEC, immunofluorescence, MLSMR starter and 10KST1 sets (AID 487;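 active = visually confirmed hit in the image check and inhibition above 20%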;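 for inhibition: signal is fraction of cell area covered by stained E-selectin grains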;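 for nuclei count: 100% = median nuclei count of all wells on the same plate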)
Conditions: HUVEC TNFalpha-induced E-selectin immunofluorescence imaging, at 2 µM; inhibition: stronger effect = higher value; nuclei count: measured here: cell number, toxicity

SMILES | inhibition | nuclei count
CC(C)Cn1c(=O)c(C(=O)Nc2ccccc2S(N)(=O)=O)c(O)c2ccccc21 | 60.6% (active) | 92.3%
O=C(CCN1CCc2ccccc2C1)Nc1ccc2c(c1)OCO2 | -84.4% (inactive) | 110%
CCN1C(=O)c2ccccc2S(=O)(=O)c2ccc(C(=O)NCc3cccnc3)cc21 | -50.1% (inactive) | 129%
O=C(O)CCc1ccc(-c2cccs2)o1 | -23.1% (inactive) | 118%
CCCCOCCCNC(=O)c1cccs1 | -392% (inactive) | 139%
O=C1CC(C2CCCO2)C(=O)N1Cc1ccccc1 (stereo not given) | -1.7% (inactive) | 125%
Cc1onc(-c2ccccc2)c1C(=O)Nc1ccc(S(=O)(=O)N2CCCCC2)cc1 | -35.5% (inactive) | 108%
O=C(CSc1nnc(-c2ccccc2)o1)N1CCN(c2ccccc2)CC1 | -98.1% (inactive) | 105%
CC1=C(C(=O)Nc2ccccc2)C(c2ccccn2)n2nc(CCCO)nc2N1 (stereo not given) | -8.5% (inactive) | 116%
COc1ccc(C(=O)CSc2nnc(C3CCCCC3)n2N)c(OC)c1 | 99.1% (active) | 89.1%
COc1cc(NC(=O)Cc2ccccc2OC)cc(OC)c1 | -96.9% (inactive) | 87.6%
COC(=O)CCC(=O)Nc1cccc(Br)c1 | 56.2% (active) | 91.4%
N#Cc1c(NC(NC(=O)c2ccco2)C(=O)c2ccccc2)sc2c1CCCC2 (stereo not given) | -31.6% (inactive) | 121%
O=C(COc1ccc2ccccc2c1)N1CCCC1 | -27.1% (inactive) | 97.9%
COc1ccccc1S(=O)(=O)Cc1ccc(C(=O)NCCN2CCCCCC2)o1 | 9% (inactive) | 81.1%
O=C1C2CC=CCC2C(=O)N1c1ccc(Cc2ccncc2)cc1 (stereo not given) | 29.1% (inactive) | 95.7%
COCCNC(=O)C(c1ccc(O)cc1)N(Cc1ccco1)C(=O)CCC(=O)Nc1nccs1 (stereo not given) | -52.2% (inactive) | 116%
Cc1ccc(C)c(NC(=O)c2ccc3c(c2)N(Cc2ccc(F)cc2)C(=O)CS3=O)c1 (stereo not given) | 3.5% (inactive) | 122%
Cc1ccc(NC(=O)CN(C)S(=O)(=O)c2cccc3nsnc23)cc1Cl | -20.4% (inactive) | 115%
CS(=O)(=O)N1CCC(C(=O)NCCC2=CCCCC2)CC1 | -89.9% (inactive) | 106%

SMILES | inhibition | nuclei count
O=C(CSc1ncccn1)NCc1ccccc1 | 36.4% (inactive) | 120%
Cc1cccnc1-n1c(CCN2C(=O)c3ccccc3C2=O)nc2ccccc2c1=O | -12.9% (inactive) | 83.7%
CCCn1c(O)c(CN2CCCC(C)C2)c(C)c(C#N)c1=O (stereo not given) | -59.7% (inactive) | 113%
COc1ccc(N2C(=O)CCC(C(=O)N3CCCCC3)C2c2ccc(OC)c(OC)c2)cc1 (stereo not given) | -17.5% (inactive) | 97%
COC(=O)CSC1=C(C#N)C(c2ccc(F)cc2)CC(=O)N1 (stereo not given) | 0.6% (inactive) | 91%
Cn1nnc2cc(C(=O)N3CCCCCC3)ccc21 | -5.7% (inactive) | 107%
COC(=O)c1cc(-c2ccccc2)sc1NC(=O)c1cc(C)on1 | -21.2% (inactive) | 111%
CCC(c1nnnn1C(C)(C)C)N1CCN(C2CCCC2)CC1 (stereo not given) | -46.6% (inactive) | 128%
Cn1c(=O)c2ncn(CC(=O)NCCOc3ccc(C(C)(C)C)cc3)c2n(C)c1=O | -15.3% (inactive) | 106%
O=C(COC(=O)c1cc(-c2ccco2)nc2ccccc12)NCc1ccc2c(c1)OCO2 | 3.4% (inactive) | 108%
CCN=C1SC(CC(=O)Nc2ccccc2)C(=O)N1CC (stereo not given) | -95.4% (inactive) | 109%
Cn1c(=O)c2c(nc(CN3CCCCC3)n2CCc2ccccc2)n(C)c1=O | -3.5% (inactive) | 158%
COc1cc(C(O)c2nc3ccccc3n2C)cc(OC)c1OC (stereo not given) | -13.7% (inactive) | 108%
c1ccc(CSc2nnc(-c3cccs3)n2Cc2ccco2)cc1 | 51.5% (inactive) | 102%
CCCCC(=O)NCCNc1nc2c(c(=O)n(C)c(=O)n2C)n1Cc1ccccc1 | 28.6% (inactive) | 106%
CCOc1ccccc1C1C(C(=O)Nc2ccc(OC)cc2)=C(C)Nc2nc(CCCO)nn21 (stereo not given) | -35.4% (inactive) | 118%
CCCN(CCC)CCNC(=O)c1cc2c(=O)n(C)c3ccccc3c2n1C | -57.7% (inactive) | 112%
Cc1nc2ccc(NC(=O)NCc3ccco3)cc2s1 | -15.3% (inactive) | 82.3%
COc1cc(Br)cc(CN2CCN(C/C=C/c3ccccc3)CC2)c1O | 3% (inactive) | 108%
COC(=O)C1=C(C)OC(N)=C(C#N)C1c1c(C)nn(-c2ccccc2)c1Cl (stereo not given) | -33.5% (inactive) | 126%
